Source: PubChem BioAssay (National Center for Advancing Translational Sciences (NCATS))
TGFb SMAD3 inh: qHTS for Inhibitors of TGF-b. HepG2 CAGA-GFP TGF-b/SMAD3 reporter, GFP fluorescence, 18 h; TGF-beta stimulated, 500 pg/mL final. Potency, µM (titrated, usually from 46.1 µM), most hits filed as inhibitors. 410,000 tested, 1.2% active; further: nearly all actives have a fitted effect of over 65% in size
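First, reporter cells (HEPG2 CAGA-GFP) rested 2 h at 37 degrees C. Next, compounds were pinned in and TGF-beta added to 500 pg/mL final. After 18 h, GFP was imaged per cell and summed per well.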
S2 tox: Viability Counterscreen for Primary qHTS for Inhibitors of ATXN expression; S2 cells (HEK-293 line with an ATXN2-luciferase reporter) viability, CellTiter-Fluor protease fluorescence, 24 h; Potency, µM (top dose mostly 56.7 µM), usual class: cytotoxic; 400,000 tested, 0.49% active; further: nearly all actives have a fitted effect of over 40% in size
ATXN2 expr inh: Primary qHTS for Inhibitors of ATXN expression. Potency, µM (series often up to 57 µM), hits mostly inhibitors. HEK-293 ATXN2-luciferase reporter, luminescence, 24 h. 360,000 tested, 0.72% active; further: nearly all actives have a fitted effect of over 55% in size
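qHTS (up to 57 uM final) was run with 24 h compound exposure of reporter cells at 37 °C. Each well was multiplexed: SteadyGlo luminescence measured ATXN2-luciferase expression after a fluorogenic Gly-Phe-AFC viability readout (25 uM final).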
HepG2 tox: qHTS for Inhibitors of TGF-b: Cytotox Counterscreen; AID 588856, 2011; Potency, µM (highest dose often 46.1 µM), most hits filed as cytotoxic; HepG2 CAGA-GFP viability, ATP luminescence, 18 h; 410,000 tested, 0.76% active
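CellTiter-Glo luminescence gave cytotoxicity after 18 hours at 37 degrees C. The cells were HepG2 CAGA-GFP in 1% FBS DMEM, stimulated with 500 pg/mL TGF-beta after compound addition. %Activity was normalised to no-cell wells (complete cell-killing) and DMSO (no toxicity), and curves were fitted and classified.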
IL-1B inflam inh: qHTS for Inhibitors of Inflammasome Signaling: IL-1-beta AlphaLISA Primary Screen | activity change, % at 57.5 µM | AID 743279, 2014 | 360,000 tested, 4.7% active | THP-1 LPS/ATP IL-1B secretion, AlphaLISA, 16 h; active compounds read low; in the data active means activity change below about -50%; inconclusive means mostly about -30% to -49%
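THP-1 cells pretreated 1 hr with compounds (up to 57.5 uM final), then stimulated with LPS (250 ng/mL final) plus ATP (1.25 mM final); secreted IL-1B measured by AlphaLISA after 16 hr, decreased signal indicating inhibition.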
Each line names hits and unclear results; the compound was inactive in the other large screens; ! = not active in a repeat. Rows were chosen to be rich in hits. Some 5.7% of all compounds tested hit in one or more screens of this group. Unless noted, the call rests on the fitted dose curve; in most records, active means well fitted curve in the direction sought with a large enough effect; inconclusive means small, poorly fitted or top-dose-only effect, or another doubt; inactive means no such curve, though single readings can be large; an effect the other way counts as inactive or inconclusive.

CCc1ccc(NC(=O)c2cccc(N3CCCS3(=O)=O)c2)cc1	none (no result: IL-1B inflam inh)
O=[N+]([O-])c1cccc(OCCCN2CCC(Cc3ccccc3)CC2)c1	TGFb SMAD3 inh inconclusive, IL-1B inflam inh -73.4
Cc1ccccc1-c1cccc(CN2CCN(C)C(CCO)C2)c1 (stereo unspecified)	IL-1B inflam inh -54.3
S=C(NCCCc1cnc[nH]1)NCCCN(Cc1ccc(Cl)cc1)c1cc(-c2ccccc2)ccn1	TGFb SMAD3 inh inconclusive (no result: S2 tox, ATXN2 expr inh, IL-1B inflam inh)
Cc1ncc2c(c1CNC(=O)c1ccc3c(c1)OCO3)CCN(C(=O)c1scc3c1CCCC3)C2	none (no result: TGFb SMAD3 inh, ATXN2 expr inh, HepG2 tox, IL-1B inflam inh)
Clc1cccc(CNc2ccn3nc(-c4ccc(OCCN5CCOCC5)cc4)cc3n2)c1	TGFb SMAD3 inh 11µM, ATXN2 expr inh inconclusive (no result: S2 tox)
COc1ccc(-n2cc(C(=O)NCCc3ccc(C)cc3)c3ccccc3c2=O)cc1	TGFb SMAD3 inh inconclusive (no result: S2 tox, ATXN2 expr inh, IL-1B inflam inh)
O=[N+]([O-])c1ccc2nc(-c3ccccc3)[nH]c2c1	IL-1B inflam inh -69
COc1ccc(NC(=O)CCCN2C(=O)/C(=C\c3ccco3)SC2=S)cc1	S2 tox inconclusive, ATXN2 expr inh inconclusive, IL-1B inflam inh -71
O=C(CCCSc1nc2ccccc2[nH]1)Nc1ccccc1	IL-1B inflam inh -50.2
Cc1cc(S(=O)(=O)N(Cc2ccc(C(C)C)cc2)CC2CCCO2)ccc1-n1cnnn1 (stereo unspecified)	TGFb SMAD3 inh inconclusive, IL-1B inflam inh -79.1
COc1cc2c(cc1OC)C(C)N(C(=O)[C@@H](NC(=O)c1ccccc1)C(C)C)CC2 (stereo partly specified)	IL-1B inflam inh -52
COc1ccc2nc(C)cc(NCc3ccc(F)cc3)c2c1	ATXN2 expr inh inconclusive, IL-1B inflam inh -79
O=C1C(Cl)=C(NCCN2CCCCC2)C(=O)c2ccccc21	TGFb SMAD3 inh 1.6µM, S2 tox 20µM, ATXN2 expr inh 14µM, IL-1B inflam inh -101
CC(O)(COc1ccccc1)c1ccc2c(c1)CN(Cc1ccc3nsnc3c1)CCO2 (stereo unspecified)	none (no result: TGFb SMAD3 inh, ATXN2 expr inh, HepG2 tox, IL-1B inflam inh)
COc1ccc(CNn2c(-c3cccs3)nc3ccccc3c2=O)cc1OC	IL-1B inflam inh -79
COc1ccc(OC)c(CNn2c(-c3cccc(C)c3)nc3ccccc3c2=O)c1	none
O=C(CN1C(=O)COc2ccc(S(=O)(=O)N3CCOCC3)cc21)N1CCN(c2ccc(F)cc2)CC1	none (no result: IL-1B inflam inh)
CC1(C(=O)NS(=O)(=O)c2ccccc2C(F)(F)F)CCN1C(=O)CCc1ccccc1 (stereo unspecified)	IL-1B inflam inh -54
CCCS(=O)(=O)c1ncc(Cl)c(C(=O)Nc2sc3c(c2C(=O)NCC)CCCC3)n1	TGFb SMAD3 inh inconclusive (no result: S2 tox, ATXN2 expr inh, IL-1B inflam inh)
CC(C)(C)OC(=O)Nc1ccc(-c2cc(C(=O)NCCCCCCC(=O)NO)no2)cc1	none (no result: TGFb SMAD3 inh, S2 tox, HepG2 tox, IL-1B inflam inh)
O=C(Nc1ccc(Cl)c(Cl)c1)N1N=CCC1c1ccccc1 (stereo unspecified)	IL-1B inflam inh -64
O=C1/C(=C\c2ccc(O)cc2)SC(=S)N1Cc1ccccc1	TGFb SMAD3 inh inconclusive, IL-1B inflam inh -96
Cc1cccc2sc(N(CCCN(C)C)C(=O)c3cc4ccccc4oc3=O)nc12	none
COc1cc(CNC(=O)c2nc(Cn3nc(C)c(Br)c3C)no2)cc(OC)c1	IL-1B inflam inh -71
CCOc1ccc(/C=N/OCC(=O)NC(c2ccccc2)c2ccccc2)cc1	TGFb SMAD3 inh 22µM
c1ccc(COc2ccccc2CNC2CCCC2)cc1	IL-1B inflam inh -70.4
COc1cccc(CN(C)C(=O)/C=C/c2ccc(S(=O)(=O)N3CCCCCC3)cc2)c1	TGFb SMAD3 inh inconclusive, IL-1B inflam inh -57.5
Cc1ccc(S(=O)(=O)c2c(N)n(CCC(C)C)c3nc4ccccc4nc23)cc1	TGFb SMAD3 inh inconclusive, S2 tox inconclusive, ATXN2 expr inh inconclusive, IL-1B inflam inh -63
FC(F)(F)c1cccc(-c2cc3nc(NCCOc4ccccc4)ccn3n2)c1	TGFb SMAD3 inh inconclusive, S2 tox inconclusive
COc1ccc(-c2cc(C(=O)Nc3ccccc3N3CCOCC3)c3ccccc3n2)cc1OC	S2 tox inconclusive, ATXN2 expr inh inconclusive, IL-1B inflam inh -52
O=[N+]([O-])c1ccc(NC(=S)NCc2ccc(F)cc2)cc1	TGFb SMAD3 inh inconclusive, ATXN2 expr inh inconclusive, IL-1B inflam inh -100
CCOc1ccccc1NC(=O)CSC1=Nc2ccccc2C2=NC(CC(=O)NCc3ccc4c(c3)OCO4)C(=O)N12 (stereo unspecified)	TGFb SMAD3 inh inconclusive, S2 tox inconclusive (no result: IL-1B inflam inh)
CCC1CCCCN1CCCNC(=O)CSc1nc2nc(C)c(Cc3ccccc3Cl)c(C)n2n1 (stereo unspecified)	none
COc1ccc(C)cc1NS(=O)(=O)c1ccc2c(c1)CCCN2C(C)=O	none (no result: IL-1B inflam inh)
CC(NC(=O)c1ccco1)c1nnc2n1CCN(Cc1ccc(Cl)cc1)CC2 (stereo unspecified)	none (no result: TGFb SMAD3 inh, ATXN2 expr inh, HepG2 tox, IL-1B inflam inh)
O=C(NC1CCCCC1)c1n[nH]c2c1CCCCC2	ATXN2 expr inh 10µM
CC(C)c1ccc(NC(=O)c2cc(S(=O)(=O)NCc3ccccc3Cl)ccc2F)cc1	TGFb SMAD3 inh inconclusive, ATXN2 expr inh inconclusive (no result: S2 tox, IL-1B inflam inh)
COc1ccc2c(c1OC)C(=O)OC2Nc1nc(-c2cc3cc(Br)ccc3oc2=O)cs1 (stereo unspecified)	IL-1B inflam inh -56
CCOc1ccc2nc(N(CCCN(C)C)C(=O)c3ccc(S(=O)(=O)N4CCc5ccccc5C4)cc3)sc2c1	none
Cc1c(Cl)ccc2sc(N3CCN(C(=O)C(C)C)CC3)nc12	TGFb SMAD3 inh inconclusive, S2 tox inconclusive, ATXN2 expr inh inconclusive (no result: IL-1B inflam inh)
CC(=O)NC1=C(NC2CCS(=O)(=O)C2)C(=O)c2ccccc2C1=O (stereo unspecified)	TGFb SMAD3 inh inconclusive, S2 tox inconclusive
CC(=O)O/N=C1\C(=O)N(Cc2ccc(C)cc2)c2ccccc21	S2 tox inconclusive, IL-1B inflam inh -94
COc1ccc(CCNC(=O)Cn2c(=O)c3cccn3c3ccccc32)cc1OC	none (no result: S2 tox, ATXN2 expr inh, IL-1B inflam inh)
N#Cc1c(NC(=O)c2ccc(-c3ccccc3[N+](=O)[O-])o2)sc2c1CCCC2	IL-1B inflam inh inconclusive
Cc1ccc(NC(=O)c2ccc([N+](=O)[O-])o2)cc1S(=O)(=O)N1CCOCC1	TGFb SMAD3 inh 14µM, ATXN2 expr inh inconclusive, IL-1B inflam inh -94
COc1cc2c(cc1OC)C(C1C(=O)CCCC1=O)N(C(=O)CCl)CC2 (stereo unspecified)	none (no result: ATXN2 expr inh)
CC(=O)NC(=S)Nc1cc(C(F)(F)F)ccc1N1CCOCC1	TGFb SMAD3 inh inconclusive, IL-1B inflam inh -61.3
CC(=O)Nc1ccn(C2OC(C(COC(C)=O)NC(=O)C(C)NC(=O)OC(C)(C)C)C(OC(C)=O)C2OC(C)=O)c(=O)n1 (stereo unspecified)	none (no result: S2 tox, ATXN2 expr inh, IL-1B inflam inh)
COc1ccccc1CNCc1cccc(Oc2ccccc2)c1	IL-1B inflam inh -82.8
CCCNC(=O)C1CCN(Cc2cc3ccccc3n2Cc2ccccc2)CC1	TGFb SMAD3 inh inconclusive, S2 tox inconclusive, ATXN2 expr inh inconclusive (no result: IL-1B inflam inh)
